Design in all cases: scale not given: direction of the effect not stated beside the values
The target in assay [1] is Protein translocase subunit SecA (Escherichia coli (strain K12)) (UniProt P10408). The experiment in a line: Assay to Identify E. coli SecA ATPase Inhibitors. The format is functional. Particulars: 30 µM.
In assay [2] the target is T1, Ubiquitin-activating enzyme e1, putative (Leishmania donovani (strain BPK282A1)) (UniProt E9BSI1).
T1 sequence (whole entry): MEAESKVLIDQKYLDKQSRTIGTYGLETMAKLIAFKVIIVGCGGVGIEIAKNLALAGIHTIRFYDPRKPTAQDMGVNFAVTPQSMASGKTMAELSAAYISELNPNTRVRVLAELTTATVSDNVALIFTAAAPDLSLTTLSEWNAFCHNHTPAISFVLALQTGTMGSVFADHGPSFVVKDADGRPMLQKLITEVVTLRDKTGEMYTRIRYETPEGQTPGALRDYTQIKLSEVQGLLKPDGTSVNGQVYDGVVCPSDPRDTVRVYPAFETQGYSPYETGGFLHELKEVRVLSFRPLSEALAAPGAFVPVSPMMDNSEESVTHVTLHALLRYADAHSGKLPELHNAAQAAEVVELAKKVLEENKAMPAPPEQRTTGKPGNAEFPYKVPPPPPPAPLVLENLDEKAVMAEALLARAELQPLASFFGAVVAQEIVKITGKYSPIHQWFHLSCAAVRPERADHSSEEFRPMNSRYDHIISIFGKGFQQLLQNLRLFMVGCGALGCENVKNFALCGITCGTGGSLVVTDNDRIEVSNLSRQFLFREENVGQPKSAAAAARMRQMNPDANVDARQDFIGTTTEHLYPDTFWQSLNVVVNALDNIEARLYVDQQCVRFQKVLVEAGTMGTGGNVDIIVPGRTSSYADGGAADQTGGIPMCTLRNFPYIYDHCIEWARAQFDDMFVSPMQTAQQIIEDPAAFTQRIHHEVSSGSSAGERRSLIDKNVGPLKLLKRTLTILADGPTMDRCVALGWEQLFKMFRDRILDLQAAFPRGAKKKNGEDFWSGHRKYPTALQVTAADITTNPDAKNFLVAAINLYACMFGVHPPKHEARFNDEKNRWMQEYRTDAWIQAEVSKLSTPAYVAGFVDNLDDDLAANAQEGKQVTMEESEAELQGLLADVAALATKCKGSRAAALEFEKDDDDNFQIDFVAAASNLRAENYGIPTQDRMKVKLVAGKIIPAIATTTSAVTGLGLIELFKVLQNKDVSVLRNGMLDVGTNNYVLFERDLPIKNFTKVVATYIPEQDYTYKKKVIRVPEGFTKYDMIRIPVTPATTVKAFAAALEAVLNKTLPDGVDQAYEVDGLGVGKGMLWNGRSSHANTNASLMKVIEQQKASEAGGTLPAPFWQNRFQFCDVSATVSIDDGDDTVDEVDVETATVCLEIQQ
Briefly: Leishmania donovani Ubiquitin Activating Enzyme (LdE1). Type of assay: functional. To be noted: 30 µM.

The target in assay [3] is AMP-activated protein kinase, AMPK (Homo sapiens) (UniProt P54646+O43741+P54619+Q9UGJ0+Q9Y478+Q13131+Q9UGI9). The experiment in a line: AMP-dependent Kinase enzyme assay. An in vitro enzyme assay that detects ADP turnover that is directly proportional to AMPK activity. This uses naive AMPK that is activated during the assay with MK-8722. Particulars: 30 µM. Type of assay: functional.

Assay [4] concerns the target Sialic acid-binding Ig-like lectin 9 (Homo sapiens) (UniProt Q9Y336). Briefly: Hs-Siglec9 ALPHAscreen SOP 20170721. To be noted: 10 µM.
Assay [5] concerns Trypanosoma cruzi. The experiment in a line: Trypanosoma cruzi phosphomannomutase and mannose-1-phosphate guanylyltransferase assay. To be noted: 10 µM. The format is functional.
The target in assay [6] is T2, Arginase-2, mitochondrial (Homo sapiens) (UniProt P78540).
T2 sequence (whole entry): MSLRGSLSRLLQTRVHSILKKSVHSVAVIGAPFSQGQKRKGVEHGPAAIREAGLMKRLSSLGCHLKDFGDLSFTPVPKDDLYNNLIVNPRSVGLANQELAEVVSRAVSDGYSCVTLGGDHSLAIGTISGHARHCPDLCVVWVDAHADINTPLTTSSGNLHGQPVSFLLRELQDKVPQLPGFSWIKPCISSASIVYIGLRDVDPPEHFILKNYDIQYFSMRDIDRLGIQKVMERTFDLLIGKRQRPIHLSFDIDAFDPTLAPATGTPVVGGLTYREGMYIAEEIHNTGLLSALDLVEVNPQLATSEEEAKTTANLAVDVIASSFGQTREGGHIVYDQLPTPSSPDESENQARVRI
Briefly: in vitro enzyme assay to detect the production of urea directly proportional to the activity of Arginase II. Also: in the data most compounds retested in dose-response had high values. The format is functional. To be noted: 33.3 µM.

Assay [7] concerns the target T3, Proteasome subunit beta (Trypanosoma cruzi) (UniProt O96673).
T3 sequence (whole entry): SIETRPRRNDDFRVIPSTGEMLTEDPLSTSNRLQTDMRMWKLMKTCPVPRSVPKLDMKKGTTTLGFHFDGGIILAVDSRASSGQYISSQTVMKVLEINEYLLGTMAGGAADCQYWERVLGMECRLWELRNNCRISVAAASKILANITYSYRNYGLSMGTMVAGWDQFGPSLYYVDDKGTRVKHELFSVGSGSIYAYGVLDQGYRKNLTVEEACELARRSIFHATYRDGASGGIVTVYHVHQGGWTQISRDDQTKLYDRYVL
The experiment in a line: Trypanosoma cruzi proteasome chymotrypsin-like activity (TcProtChymo) assay. Also: in the data most compounds retested in dose-response had high values. The format is functional. To be noted: 9.37 µM.

The species entered for assay [8] is Homo sapiens. The experiment in a line: To identify inhibition of the IFN signalling (Jak-Stat) pathway via expression of an eGFP reporter gene under the control of an IFN-stimulated response element (ISRE) containing MxA promoter. Particulars: 30 µM. Type of assay: functional.
For assay [9], the target named is T4, Tyrosyl-tRNA synthetase, putative (Trypanosoma cruzi (strain CL Brener)) (UniProt Q4DSP6).
T4 sequence (whole entry): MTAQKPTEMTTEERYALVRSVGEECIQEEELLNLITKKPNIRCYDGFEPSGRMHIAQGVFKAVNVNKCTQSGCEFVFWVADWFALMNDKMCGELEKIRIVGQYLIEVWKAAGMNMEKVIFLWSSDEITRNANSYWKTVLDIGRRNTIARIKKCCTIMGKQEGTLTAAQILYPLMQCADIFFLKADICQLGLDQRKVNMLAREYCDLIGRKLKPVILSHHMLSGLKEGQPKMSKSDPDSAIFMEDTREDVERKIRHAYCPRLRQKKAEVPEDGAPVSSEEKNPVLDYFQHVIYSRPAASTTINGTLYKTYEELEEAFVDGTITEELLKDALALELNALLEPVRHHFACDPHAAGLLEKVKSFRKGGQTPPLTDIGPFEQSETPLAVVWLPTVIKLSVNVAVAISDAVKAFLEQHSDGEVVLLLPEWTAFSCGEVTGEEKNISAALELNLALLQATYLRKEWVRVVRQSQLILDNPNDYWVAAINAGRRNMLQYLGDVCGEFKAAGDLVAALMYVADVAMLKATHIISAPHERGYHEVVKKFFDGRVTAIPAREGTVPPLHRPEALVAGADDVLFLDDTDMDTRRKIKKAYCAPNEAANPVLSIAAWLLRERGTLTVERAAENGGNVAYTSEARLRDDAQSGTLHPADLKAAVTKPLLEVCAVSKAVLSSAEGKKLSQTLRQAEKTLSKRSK
Briefly: Trypanosoma cruzi tyrosyl tRNA synthetase (TcYRS) _High Tyrosine SOP. Also: in the data most compounds retested in dose-response had high values. Type of assay: functional. Particulars: 30 µM.

Assay [10] deals with T4, Tyrosyl-tRNA synthetase, putative (Trypanosoma cruzi (strain CL Brener)). The experiment in a line: Trypanosoma cruzi tyrosyl tRNA synthetase (TcYRS) SOP. Type of assay: functional. Particulars: 30 µM.
The target of assay [11] is Chromo domain-containing protein 1 (Saccharomyces cerevisiae (strain ATCC 204508 / S288c) (Baker's yeast)) (UniProt P32657). The experiment in a line: ScCHD-1 Enzyme Inhibition Assay. Also: in the data most compounds retested in dose-response had high values. Type of assay: functional. Particulars: 30 µM.
Chain of Chromo domain-containing protein 1 (Saccharomyces cerevisiae (strain ATCC 204508 / S288c) (Baker's yeast)) (P32657 whole entry, the tested form may be a part): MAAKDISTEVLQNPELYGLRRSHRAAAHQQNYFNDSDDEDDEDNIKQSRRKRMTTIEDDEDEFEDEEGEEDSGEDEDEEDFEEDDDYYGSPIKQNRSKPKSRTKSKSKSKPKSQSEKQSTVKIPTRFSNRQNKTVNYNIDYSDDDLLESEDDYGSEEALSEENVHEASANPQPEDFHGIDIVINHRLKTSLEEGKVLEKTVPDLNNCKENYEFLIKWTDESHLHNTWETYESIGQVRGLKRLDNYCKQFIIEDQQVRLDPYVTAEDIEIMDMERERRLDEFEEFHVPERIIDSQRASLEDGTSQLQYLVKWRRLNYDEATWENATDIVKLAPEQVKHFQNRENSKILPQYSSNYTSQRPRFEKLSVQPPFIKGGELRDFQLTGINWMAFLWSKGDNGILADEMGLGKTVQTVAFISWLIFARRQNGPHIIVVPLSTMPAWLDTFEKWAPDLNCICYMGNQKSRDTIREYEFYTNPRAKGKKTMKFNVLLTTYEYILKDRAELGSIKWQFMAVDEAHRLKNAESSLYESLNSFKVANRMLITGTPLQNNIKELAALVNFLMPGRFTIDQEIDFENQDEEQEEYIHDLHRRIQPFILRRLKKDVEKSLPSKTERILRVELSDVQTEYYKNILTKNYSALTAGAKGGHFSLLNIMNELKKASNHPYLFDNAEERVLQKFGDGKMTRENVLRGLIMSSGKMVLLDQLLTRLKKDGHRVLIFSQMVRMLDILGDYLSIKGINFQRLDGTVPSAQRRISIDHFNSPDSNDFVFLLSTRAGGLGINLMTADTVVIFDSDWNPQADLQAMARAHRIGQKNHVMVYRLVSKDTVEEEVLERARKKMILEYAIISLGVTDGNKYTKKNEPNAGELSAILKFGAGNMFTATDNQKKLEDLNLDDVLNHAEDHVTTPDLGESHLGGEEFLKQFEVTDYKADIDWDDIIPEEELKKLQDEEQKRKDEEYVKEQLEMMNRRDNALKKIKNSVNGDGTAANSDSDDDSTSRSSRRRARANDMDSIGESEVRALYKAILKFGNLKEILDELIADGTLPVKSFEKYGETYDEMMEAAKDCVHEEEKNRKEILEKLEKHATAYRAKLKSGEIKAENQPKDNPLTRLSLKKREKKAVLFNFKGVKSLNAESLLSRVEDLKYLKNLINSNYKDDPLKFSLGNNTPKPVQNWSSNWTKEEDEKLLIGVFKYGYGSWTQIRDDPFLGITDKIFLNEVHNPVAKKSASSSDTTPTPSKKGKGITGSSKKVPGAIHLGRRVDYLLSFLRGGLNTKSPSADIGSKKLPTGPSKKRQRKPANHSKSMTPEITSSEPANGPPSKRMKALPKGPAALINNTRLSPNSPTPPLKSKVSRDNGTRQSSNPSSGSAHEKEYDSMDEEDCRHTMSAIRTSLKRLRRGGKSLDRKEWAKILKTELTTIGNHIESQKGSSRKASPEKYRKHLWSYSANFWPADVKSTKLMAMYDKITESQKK

Structures are written as SMILES. For some of these results: Entries with a potency or affinity are not part of this list.

Chain of Protein translocase subunit SecA (Escherichia coli (strain K12)) (P10408 whole entry): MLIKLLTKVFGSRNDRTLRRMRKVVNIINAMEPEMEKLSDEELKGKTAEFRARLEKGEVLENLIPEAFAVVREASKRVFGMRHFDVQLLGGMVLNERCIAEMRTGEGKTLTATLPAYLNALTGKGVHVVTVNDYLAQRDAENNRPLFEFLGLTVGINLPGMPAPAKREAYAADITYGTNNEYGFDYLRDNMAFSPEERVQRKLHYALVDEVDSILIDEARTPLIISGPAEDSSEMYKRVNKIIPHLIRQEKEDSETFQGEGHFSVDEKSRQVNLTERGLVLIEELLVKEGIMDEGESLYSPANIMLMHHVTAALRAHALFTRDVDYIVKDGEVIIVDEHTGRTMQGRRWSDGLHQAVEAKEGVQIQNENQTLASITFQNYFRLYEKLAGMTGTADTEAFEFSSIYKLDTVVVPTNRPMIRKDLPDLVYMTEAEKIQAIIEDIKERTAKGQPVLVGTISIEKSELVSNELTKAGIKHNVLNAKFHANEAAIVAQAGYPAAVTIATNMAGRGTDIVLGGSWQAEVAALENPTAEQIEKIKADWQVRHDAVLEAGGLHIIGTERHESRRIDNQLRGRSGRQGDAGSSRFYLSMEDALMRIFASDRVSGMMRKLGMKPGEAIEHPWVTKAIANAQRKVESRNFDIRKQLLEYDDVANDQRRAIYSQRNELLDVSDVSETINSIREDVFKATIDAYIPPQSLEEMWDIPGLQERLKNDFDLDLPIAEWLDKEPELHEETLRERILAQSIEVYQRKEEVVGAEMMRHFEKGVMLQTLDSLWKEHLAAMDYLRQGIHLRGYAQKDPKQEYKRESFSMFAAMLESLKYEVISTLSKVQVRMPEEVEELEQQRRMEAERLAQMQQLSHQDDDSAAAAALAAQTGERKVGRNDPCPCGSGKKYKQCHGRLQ
Chain of Sialic acid-binding Ig-like lectin 9 (Homo sapiens) (Q9Y336 whole entry): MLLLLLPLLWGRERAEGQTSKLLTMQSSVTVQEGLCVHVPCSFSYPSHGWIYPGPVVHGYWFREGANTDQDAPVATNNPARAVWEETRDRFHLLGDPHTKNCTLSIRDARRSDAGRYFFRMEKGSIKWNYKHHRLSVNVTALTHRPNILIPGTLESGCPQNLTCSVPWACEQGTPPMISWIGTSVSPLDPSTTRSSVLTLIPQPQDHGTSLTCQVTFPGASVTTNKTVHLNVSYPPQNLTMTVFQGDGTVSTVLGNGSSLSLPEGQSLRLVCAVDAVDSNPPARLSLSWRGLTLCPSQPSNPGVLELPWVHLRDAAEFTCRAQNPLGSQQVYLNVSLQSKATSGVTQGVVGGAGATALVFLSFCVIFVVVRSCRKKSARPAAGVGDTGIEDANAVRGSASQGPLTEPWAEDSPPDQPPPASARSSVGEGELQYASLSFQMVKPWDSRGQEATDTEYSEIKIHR

As for `O=C(c1cccnc1N1CCOCC1)N1CCCC(n2ccnc2)C1` (stereo not drawn), the Percent Effect in [1] is -1.05%; in assay [2] it was 18.4%; in [3], 3.79%; in assay [4], 3.27%; in [5] it was -3.76%; in assay [6], -1.53%. Besides, the Percent Effect in [7] is 9.36%; in assay [8] it was 0.0212%; in assay [9], 4.41%; in assay [10] it was 17.1%; in assay [11], -9.1%.

For the compound `CC(NCc1ccccc1Br)c1ccc2[nH]c(=O)[nH]c2c1` (stereo not drawn), the Percent Effect is -1.71% in assay [1]; -18.9% in [2]; -5.22% in [3]; 10.9% in assay [4]; 5.19% in assay [5]; -0.401% in [6]. The Percent Effect is -0.18% in assay [7]; 25.5% in assay [8]; -0.493% in assay [9]; 6.17% in [10]; -4.59% in assay [11].

Consider `CC(C)c1nccn1C1CCCN(C(=O)c2cccc3c2OCO3)C1` (stereo not drawn), for which the Percent Effect in assay [1] was 1.99%; in assay [2] it was -46%; in [3], -3.6%; in [4], 9.39%; in assay [5], 2.55%; in [6], -5.61%. Besides, the Percent Effect in [7] is 2.16%; in [8] it was 9.02%; in assay [9] it was 2.46%; in assay [10], 11.1%; in [11], -2.9%.

As for `CSCC(CCO)NC(=O)Nc1cccc(Br)c1` (stereo not drawn), the Percent Effect in assay [1] is -3.42%; in assay [2] it was 2.74%; in assay [3], 8.84%; in assay [4], -3.56%; in [5], -3.53%; in assay [6], 3.18%. For the same compound, the Percent Effect was 17.2% in [7]; 6.61% in assay [8]; 0% in assay [9]; 2.5% in assay [10]; -2.08% in assay [11].

`Cc1noc(C(C)N2CCN(CCC(=O)N3CCCCC3)CC2)n1` (stereo not drawn): the Percent Effect was -2.79% in [1]; 10.5% in [2]; -2.48% in assay [3]; 3.61% in assay [4]; 4.19% in assay [5]; -16.6% in [6]. In addition, the Percent Effect is 9.68% in [7]; 21.2% in assay [8]; 3.19% in assay [9]; 15.6% in assay [10]; -5.47% in assay [11].

In the case of `CCn1nc(CNC(=O)C2CC(=O)N(C3CCCC3)C2)c2ccccc21` (stereo not drawn), the Percent Effect in [1] was -9.13%; in [2], 2.7%; in assay [3], 3.05%; in [4], 28.4%; in assay [5], -1.74%; in assay [6], -2.86%. The Percent Effect in [7] is 3.79%; in assay [8], 10.4%; in assay [9], -0.529%; in assay [10] it was 2.44%; in assay [11], -3.19%.

`CCCNCC1(O)CCCN(Cc2cccc(C)c2)C1=O` (stereo not drawn): the Percent Effect was -3.44% in assay [1]; 0% in [2]; 3.08% in assay [3]; -2.93% in assay [4]; 1.57% in assay [5]; -1.82% in assay [6]. Besides, the Percent Effect in assay [7] was -2.66%; in [8] it was -21.7%; in assay [9] it was 3.23%; in [10] it was 5%; in assay [11], -1.9%.

On to `Cc1cncc(C2CCCN(C(=O)c3scnc3C)C2)n1` (stereo not drawn), for which the Percent Effect is -5.85% in [1]; 1.35% in assay [2]; 3.8% in assay [3]; 2.37% in assay [4]; 0.395% in [5]; -2.09% in assay [6]. The Percent Effect in assay [7] was 7.33%; in [8], 2.09%; in [9], 3.23%; in assay [10] it was 11.7%; in [11], -22.3%.

For the origin of these results see ChEMBL document CHEMBL3988442, “University of Dundee, Small-Polar-MMV Screening Library” (2021).
